Measured values taken from PubChem BioAssay (NCI).
“And” between values parts separate entries of the source, which are not always exact repeats. Equal values may be shown once. The panel holds about 83,000 compounds, 20% with a hit somewhere; the sample as a whole holds those more often.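 Single-dose data. Exposure time 48 hours. Values below 10 considered active.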 A number with no mark means an inactive call. The source made the active and inactive calls.

How the values were obtained:
Experiment in all cases: NCI-60 one-dose screen, 48 h (100 = growth as untreated, 0 = no growth, -100 = all killed)
Details in all cases: 10 µM
SR leukemia = system: SR leukemia
RPMI-8226 leukemia = system: RPMI-8226 leukemia
OVCAR-8 ovarian = system: OVCAR-8 ovarian
OVCAR-5 ovarian = system: OVCAR-5 ovarian
OVCAR-4 ovarian = system: OVCAR-4 ovarian
SK-OV-3 ovarian = system: SK-OV-3 ovarian
IGROV1 ovarian = system: IGROV1 ovarian
OVCAR-3 ovarian = system: OVCAR-3 ovarian
HS 578T breast = system: HS 578T breast
NCI/ADR-RES ovarian = system: NCI/ADR-RES ovarian
T-47D breast = system: T-47D breast
BT-549 breast = system: BT-549 breast
MDA-MB-435 melanoma = system: MDA-MB-435 melanoma
SW-620 colon = system: SW-620 colon
MCF7 breast = system: MCF7 breast
HCT-116 colon = system: HCT-116 colon
HCC-2998 colon = system: HCC-2998 colon
KM12 colon = system: KM12 colon
MDA-MB-468 breast = system: MDA-MB-468 breast

SMILES	growth (SR leukemia)	growth (RPMI-8226 leukemia)	growth (OVCAR-8 ovarian)	growth (OVCAR-5 ovarian)	growth (OVCAR-4 ovarian)	growth (SK-OV-3 ovarian)	growth (IGROV1 ovarian)	growth (OVCAR-3 ovarian)	growth (HS 578T breast)	growth (NCI/ADR-RES ovarian)	growth (T-47D breast)	growth (BT-549 breast)	growth (MDA-MB-435 melanoma)	growth (SW-620 colon)	growth (MCF7 breast)	growth (HCT-116 colon)	growth (HCC-2998 colon)	growth (KM12 colon)	growth (MDA-MB-468 breast)
O/N=C(\CSc1nnc(-c2c[nH]c3ccccc23)n1-c1ccccc1)c1ccc(Br)cc1	1.29% (active)	-13.1% (active)	-41.7% (active)	-82.5% (active)	-83.4% (active)	-50.2% (active)	-65.4% (active)	0.699% (active)	-39.4% (active)	-73.9% (active)	5.96% (active)	-72.7% (active)	-100% (active)	-86.3% (active)	-42.5% (active)	-36.3% (active)	-66.5% (active)	2.11% (active)	-94.5% (active)
COc1ccc(CN2[C@@H](C(=O)NCc3ccc(C(=O)NO)cc3)Cc3c([nH]c4ccccc34)[C@@H]2C2CC2)cc1	15.2%	19.3%	16.7%	11.5%	35.6%	-24.8% (active)	18.1%	10.5%	-14.3% (active)	69.9%	3.04% (active)	43.3%	-42.1% (active)	-21.5% (active)	14.1%	12.9%	25.1%	20.3%	-3.5% (active)
CC(=O)C1=C(C)NC(SCC(=O)Nc2ccc(S(=O)(=O)Nc3cc(C)on3)cc2)=NC1c1ccccc1 (centres undefined)	94.1%	99.8%	107%	109%	100%	101%	114%	107%	95.6%	103%	99.3%	114%	99.6%	106%	87.5%	105%	112%	99.8%	111%
N#C/C(=C\c1ccc(N(c2ccccc2)c2ccccc2)cc1)C(N)=O	69.1%	19.8%	75.1%	-60.6% (active)	4.67% (active)	56%	-21.2% (active)	3.69% (active)	99.2%	57.4%	-26.7% (active)	69.6%	92.7%	45.6%	6.51% (active)	14.9%	73.7%	78.6%	-91.2% (active)
CCOc1ccc2ncc(C#Cc3cncc(C(=O)Nc4ccc(CN5CCN(C)CC5)c(C(F)(F)F)c4)c3)n2n1	1.01% (active)	-13.3% (active)	-60.9% (active)	-87% (active)	-60.6% (active)	45.7%	-58.2% (active)	-79.1% (active)	-28.2% (active)	-70.1% (active)	71.9%	-60.9% (active)	-74.2% (active)	-62.1% (active)	-63.7% (active)	-48% (active)	-89.3% (active)	-91.1% (active)	-76.1% (active)
O=C(CSc1nnc(-c2c[nH]c3ccccc23)n1-c1ccccc1)c1ccc(Br)cc1	90.8%	54.4%	43.5%	58.3%	46.2%	48.6%	64.1%	42.5%	52.3%	26.3%	22%	65.2%	40.9%	79.8%	53.4%	54.3%	31.7%	34.6%	22%
O=c1oc2ccccc2cc1-c1csc(N=Nc2c(O)[nH]c3ccc(Br)cc23)n1	97.1%	99.7%	79.1%	98.9%	87.2%	91.9%	79.5%	89.7%	33.7%	76.2%	89.1%	62.9%	102%	104%	80.7%	64.1%	96.3%	99.9%	95.2% and 64.3%
CCOC(=O)N/C(=C1/OCCN1C)[P+](c1ccccc1)(c1ccccc1)c1ccccc1	66.6%	34.2%	89.3%	85.1%	65.4%	95.1%	62.5%	84.7%	62.4%	106%	65.9%	75.4%	51.5%	89.1%	41.7%	75.1%	60.4%	51.3%	-11.4% (active)
Cn1cc(-c2cc(N)n3nc(-c4c[nH]c5ccc(Br)cc45)cc3n2)c2cc(Br)cnc21	-15.6% (active)	-6.39% (active)	-41.6% (active)	-61.9% (active)	-41.1% (active)	-55.9% (active)	-21.6% (active)	-90.4% (active)	-29% (active)	-60% (active)	-74.7% (active)	-75.4% (active)	-46.3% (active)	-71.2% (active)	-79.5% (active)	-69.6% (active)	-98.1% (active)	-73.1% (active)	-98.3% (active)
O=C1CCC(N2Cc3cc(CC(=O)Nc4ccc(N5CCCCC5)cc4)ccc3C2=O)C(=O)N1 (centres undefined)	77.2%	66.4%	20.9%	70.5%	31.1%	61%	31.8%	53.9%	27.4%	25.2%	14.1%	-9.03% (active)	70.5%	24%	59.7%	102%	34.7%	41.1%	-16.4% (active)
Cc1ccc2nc(COc3ccc(C(=O)NNC(=S)NC(=O)c4ccccc4)cc3)[nH]c2c1	25.8%	64.9%	42.1%	80.2%	57.3%	67.2%	53.4%	58.2%	60.5%	-3.62% (active)	60.5%	81.8%	64.3%	39.5%	30.6%	38.5%	66.1%	49.4%	55.6%
Cc1ccc(C(=O)NNC(=O)CSc2nc3ccccc3c(=O)[nH]2)cc1	73%	105%	97.8%	104%	104%	116%	102%	103%	97.5%	101%	95.8%	94.2%	101%	103%	92.3%	107%	105%	107%	84.6%
O=C(N/C(=C1/OCCN1Cc1ccccc1)[P+](c1ccccc1)(c1ccccc1)c1ccccc1)c1ccccc1	8.3% (active)	0.374% (active)	16.5%	67.3%	21.2%	23%	2.86% (active)	-7.02% (active)	-2.64% (active)	97.8%	11.2%	-16.4% (active)	18.5%	12.5%	1.56% (active)	2.1% (active)	-10.8% (active)	-1.17% (active)	-30% (active)
Cc1cc2nc3c4ccccc4n(CCO)c3nc2cc1C	27.2%	93%	72.7%	103%	-43.7% (active)	81.7%	58.4%	78.7%	48.3%	62.3%	73.5%	78.7%	94.6%	75.5%	52.1%	34.4%	123%	92.2%	74.4%
N#Cc1c(-c2ccc(Cl)cc2)cc(-c2ccccc2)nc1OCc1ccccc1	42.2%	60.3%	93%	92.9%	76.9%	83.1%	87%	97.9%	85.2%	76%	52.3%	83.4%	96.1%	84%	53.8%	53.7%	95%	82.6%	65.4%
C=C1CCC2C3(C)COC(c4c(F)cccc4F)OC3CCC2(C)C1C/C=C1/C(=O)OCC1O (centres undefined)	14.8%	15.3%	-42.5% (active)	-10% (active)	12.4%	54.7%	-26.7% (active)	-67.9% (active)	17.5%	-15.1% (active)	1.57% (active)	-78.4% (active)	-9.65% (active)	-41.4% (active)	-12.6% (active)	-59.2% (active)	-65% (active)	-67.5% (active)	-24% (active)
